# Source: PubChem BioAssay AID1159580 (chemical genetic matrix, 2015)
# Where “and” joins values, the source holds several entries; their conditions need not be identical. Identical values can stand only once. The campaign covered roughly 5,500 compounds. About 2,000 (36%) were called active. Not shown: some 18% with an inconclusive outcome. The list shows a part of the results. Values without a mark were called inactive. Rule as the data show it: active = normalized growth mostly below about 0.91 (no sharp cut-off); inconclusive = no clear call, values can overlap the other calls; inactive = mostly above about 0.92.
# Test: chemical genetic growth profiling, strain panel (AID 1159580);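 also: tested at 20 µM; growth read once vehicle control cultures reached saturation at 30 °C; 1 = growth at the plate median or of vehicle wells; lower values mean less growth of the strain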
# Conditions: S. cerevisiae deletion strains, growth OD
structure (smiles),measurement,setting,value
CO/N=C(\C(=O)N[C@@H]1C(=O)N2C(C(=O)O)=C(CSc3nc(=O)c(O)nn3C)CS[C@H]12)c1csc(N)n1,normalized growth,"locus YAL021C, strain ccr4, active compounds read low",0.982
same,normalized growth,"locus YAL026C, strain drs2, active compounds read low",0.974
same,normalized growth,"locus YAL030W, strain snc1, active compounds read low",0.984
same,normalized growth,"locus YBL061C, strain skt5, active compounds read low",0.966
same,normalized growth,"locus YBR009C, strain hhf1, active compounds read low",0.985
same,normalized growth,"locus YBR021W, strain FUR4, active compounds read low",1.03
same,normalized growth,"locus YBR023C, strain chs3, active compounds read low",0.979
same,normalized growth,"locus YBR171W, strain sec66, active compounds read low",0.96
same,normalized growth,"locus YBR229C, strain ROT2, active compounds read low",0.999
same,normalized growth,"locus YBR231C, strain swc5, active compounds read low",0.975
same,normalized growth,"locus YBR279W, strain paf1, active compounds read low",0.959
same,normalized growth,"locus YCL011C, strain gbp2, active compounds read low",0.958
same,normalized growth,"locus YCL016C, strain dcc1, active compounds read low",0.976
same,normalized growth,"locus YCL029C, strain bik1, active compounds read low",0.986
same,normalized growth,"locus YCL061C, strain MRC1, active compounds read low",0.969
same,normalized growth,"locus YCL069W, strain vba3, active compounds read low",0.986
same,normalized growth,"locus YCR088W, strain abp1, active compounds read low",0.962
same,normalized growth,"locus YDL005C, strain med2, active compounds read low",0.984
same,normalized growth,"locus YDL035C, strain GPR1, active compounds read low",0.982
same,normalized growth,"locus YDL040C, strain nat1, active compounds read low",0.973
same,normalized growth,"locus YDL074C, strain BRE1, active compounds read low",1.03
same,normalized growth,"locus YDL101C, strain DUN1, active compounds read low",0.996
same,normalized growth,"locus YDL134C, strain PPH21, active compounds read low",1
same,normalized growth,"locus YDL185W, strain tfp1, active compounds read low",0.946
same,normalized growth,"locus YDL192W, strain arf1, active compounds read low",0.984
same,normalized growth,"locus YDR001C, strain nth1, active compounds read low",0.959
same,normalized growth,"locus YDR069C, strain doa4, active compounds read low",1
same,normalized growth,"locus YDR101C, strain arx1, active compounds read low",1.02
same,normalized growth,"locus YDR137W, strain rgp1, active compounds read low",0.968
same,normalized growth,"locus YDR159W, strain sac3, active compounds read low",0.921
same,normalized growth,"locus YDR162C, strain NBP2, active compounds read low",0.97
same,normalized growth,"locus YDR195W, strain ref2",1.01
same,normalized growth,"locus YDR297W, strain sur2, active compounds read low",0.98
same,normalized growth,"locus YDR318W, strain mcm21, active compounds read low",0.982
same,normalized growth,"locus YDR334W, strain swr1, active compounds read low",0.931
same,normalized growth,"locus YDR335W, strain msn5, active compounds read low",0.966
same,normalized growth,"locus YDR388W, active compounds read low",0.981
same,normalized growth,"locus YDR392W, strain spt3, active compounds read low",0.968
same,normalized growth,"locus YDR502C, strain sam2, active compounds read low",1.01
same,normalized growth,"locus YEL003W, strain gim4, active compounds read low",0.972
same,normalized growth,"locus YEL037C, strain rad23, active compounds read low",0.969
same,normalized growth,"locus YEL061C, strain CIN8 (second series), active compounds read low",0.947
same,normalized growth,"locus YEL061C, strain CIN8, active compounds read low",1
same,normalized growth,"locus YER015W, strain faa2, active compounds read low",0.977
same,normalized growth,"locus YER016W, strain bim1, active compounds read low",0.976
same,normalized growth,"locus YER110C, active compounds read low",0.974
same,normalized growth,"locus YER111C, strain swi4, active compounds read low",0.979
same,normalized growth,"locus YER155C, strain BEM2 (second series), active compounds read low",0.959
same,normalized growth,"locus YER155C, strain BEM2, active compounds read low",1.01
same,normalized growth,"locus YER167W, strain BCK2, active compounds read low",0.988
same,normalized growth,"locus YFR010W, strain ubp6, active compounds read low",0.959
same,normalized growth,"locus YGL078C, strain dbp3, active compounds read low",0.992
same,normalized growth,"locus YGL086W, strain mad1, active compounds read low",1.03
same,normalized growth,"locus YGL167C, strain pmr1, active compounds read low",0.956
same,normalized growth,"locus YGL173C, strain kem1, active compounds read low",0.975
same,normalized growth,"locus YGL227W, strain vid30, active compounds read low",0.977
same,normalized growth,"locus YGL240W, strain doc1, active compounds read low",0.975
same,normalized growth,"locus YGL248W, strain PDE1, active compounds read low",1
same,normalized growth,"locus YGL253W, strain hxk2, active compounds read low",0.981
same,normalized growth,"locus YGR135W, strain pre9, active compounds read low",0.948
same,normalized growth,"locus YGR252W, strain gcn5, active compounds read low",1.02
same,normalized growth,"locus YHR013C, strain ard1, active compounds read low",1.2 [resistant] (active)
same,normalized growth,"locus YHR027C, strain rpn1, active compounds read low",0.978
same,normalized growth,"locus YHR030C, strain SLT2, active compounds read low",0.988 and 1.01
same,normalized growth,"locus YHR079C, strain IRE1 (second series), active compounds read low",0.966
same,normalized growth,"locus YHR079C, strain IRE1, active compounds read low",1.01
same,normalized growth,"locus YHR094C, strain hxt1, active compounds read low",0.976
same,normalized growth,"locus YHR129C, strain ARP1, active compounds read low",0.992
same,normalized growth,"locus YHR142W, strain chs7, active compounds read low",0.982
same,normalized growth,"locus YHR200W, strain rpn10, active compounds read low",0.984
same,normalized growth,"locus YIL066C, strain RNR3, active compounds read low",1.02
same,normalized growth,"locus YIL073C, strain SPO22, active compounds read low",0.941
same,normalized growth,"locus YIL125W, strain kgd1, active compounds read low",0.985
same,normalized growth,"locus YIR030C, strain dcg1, active compounds read low",0.961
same,normalized growth,"locus YJL092W, strain hpr5, active compounds read low",0.975
same,normalized growth,"locus YJL095W, strain BCK1 (second series), active compounds read low",0.966
same,normalized growth,"locus YJL095W, strain BCK1, active compounds read low",1.02 and 0.999
same,normalized growth,"locus YJL115W, strain asf1, active compounds read low",0.952
same,normalized growth,"locus YJL129C, strain trk1, active compounds read low",0.958
same,normalized growth,"locus YJL134W, strain LCB3, active compounds read low",0.993
same,normalized growth,"locus YJL154C, strain vps35, active compounds read low",0.954
same,normalized growth,"locus YJL164C, strain tpk1, active compounds read low",0.992
same,normalized growth,"locus YJL166W, strain qcr8, active compounds read low",0.981
same,normalized growth,"locus YJL168C, strain set2, active compounds read low",0.998
same,normalized growth,"locus YJL187C, strain SWE1 (second series), active compounds read low",1.01
same,normalized growth,"locus YJR043C, strain POL32, active compounds read low",1.03
same,normalized growth,"locus YJR066W, strain TOR1, active compounds read low",0.965
same,normalized growth,"locus YJR075W, strain HOC1, active compounds read low",0.994
same,normalized growth,"locus YKL009W, strain mrt4, active compounds read low",0.974
same,normalized growth,"locus YKL068W, active compounds read low",0.974
same,normalized growth,"locus YKL085W, strain MDH1 (second series), active compounds read low",0.984
same,normalized growth,"locus YKL085W, strain MDH1, active compounds read low",0.984
same,normalized growth,"locus YKL160W, strain elf1, active compounds read low",0.968
same,normalized growth,"locus YKL190W, strain CNB1, active compounds read low",0.992
same,normalized growth,"locus YKR001C, strain vps1, active compounds read low",0.993
same,normalized growth,"locus YKR026C, strain gcn3, active compounds read low",0.974
same,normalized growth,"locus YKR091W, strain srl3, active compounds read low",0.982
same,normalized growth,"locus YLL001W, strain dnm1, active compounds read low",0.965
same,normalized growth,"locus YLL026W, active compounds read low",0.986
same,normalized growth,"locus YLL041C, strain sdh2, active compounds read low",0.949
same,normalized growth,"locus YLR027C, strain aat2, active compounds read low",0.971
same,normalized growth,"locus YLR039C, strain RIC1, active compounds read low",0.988
same,normalized growth,"locus YLR058C, strain SHM2, active compounds read low",0.994
same,normalized growth,"locus YLR102C, strain apc9, active compounds read low",0.985
same,normalized growth,"locus YLR113W, strain HOG1, active compounds read low",1.04
same,normalized growth,"locus YLR221C, strain rsa3, active compounds read low",0.969
same,normalized growth,"locus YLR258W, strain gsy2, active compounds read low",0.957
same,normalized growth,"locus YLR262C, strain YPT6 (second series), active compounds read low",0.947
same,normalized growth,"locus YLR262C, strain YPT6, active compounds read low",0.982
same,normalized growth,"locus YLR268W, strain sec22, active compounds read low",0.992
same,normalized growth,"locus YLR320W, strain mms22, active compounds read low",0.97
same,normalized growth,"locus YLR330W, strain CHS5, active compounds read low",0.983
same,normalized growth,"locus YLR342W, strain FKS1 (second series), active compounds read low",0.985
same,normalized growth,"locus YLR342W, strain FKS1, active compounds read low",0.983
same,normalized growth,"locus YLR357W, strain rsc2, active compounds read low",0.893
same,normalized growth,"locus YLR370C, strain arc18, active compounds read low",0.971
same,normalized growth,"locus YLR371W, strain rom2, active compounds read low",0.979
same,normalized growth,"locus YLR384C, strain iki3, active compounds read low",0.967
same,normalized growth,"locus YLR418C, strain cdc73, active compounds read low",0.994
same,normalized growth,"locus YML016C, strain PPZ1, active compounds read low",0.996
same,normalized growth,"locus YML032C, strain rad52, active compounds read low",1.02
same,normalized growth,"locus YML120C, strain ndi1, active compounds read low",0.986
same,normalized growth,"locus YML124C, strain tub3, active compounds read low",0.989
same,normalized growth,"locus YMR058W, strain fet3, active compounds read low",0.969
same,normalized growth,"locus YMR078C, strain ctf18, active compounds read low",0.964
same,normalized growth,"locus YMR125W, strain sto1, active compounds read low",0.958
same,normalized growth,"locus YMR129W, active compounds read low",0.996
same,normalized growth,"locus YMR205C, strain PFK2, active compounds read low",0.968
same,normalized growth,"locus YMR223W, strain ubp8, active compounds read low",0.96
same,normalized growth,"locus YMR231W, strain pep5, active compounds read low",0.977
same,normalized growth,"locus YMR263W, strain SAP30, active compounds read low",1.01
same,normalized growth,"locus YMR307W, strain GAS1, active compounds read low",0.981
same,normalized growth,"locus YNL067W, strain RPL9B, active compounds read low",1.02
same,normalized growth,"locus YNL071W, strain lat1, active compounds read low",0.956
same,normalized growth,"locus YNL183C, strain NPR1, active compounds read low",0.96
same,normalized growth,"locus YNL209W, strain ssb2, active compounds read low",0.961
same,normalized growth,"locus YNL233W, strain BNI4, active compounds read low",1.03
same,normalized growth,"locus YNL248C, strain rpa49, active compounds read low",0.924
same,normalized growth,"locus YNL250W, strain rad50, active compounds read low",0.951
same,normalized growth,"locus YNL271C, strain bni1, active compounds read low",0.992
same,normalized growth,"locus YNL298W, strain CLA4, active compounds read low",0.969
same,normalized growth,"locus YNL307C, strain MCK1, active compounds read low",0.987
same,normalized growth,"locus YNL322C, strain KRE1 (second series), active compounds read low",0.978
same,normalized growth,"locus YNR049C, strain mso1, active compounds read low",0.97
same,normalized growth,"locus YNR052C, strain pop2, active compounds read low",0.986
same,normalized growth,"locus YOL006C, strain TOP1, active compounds read low",1.11
same,normalized growth,"locus YOL012C, strain htz1",0.913
same,normalized growth,"locus YOL147C, strain pex11, active compounds read low",0.972
same,normalized growth,"locus YOR001W, strain rrp6, active compounds read low",0.963
same,normalized growth,"locus YOR061W, strain CKA2, active compounds read low",0.998
same,normalized growth,"locus YOR069W, strain VPS5, active compounds read low",0.988
same,normalized growth,"locus YOR070C, strain gyp1, active compounds read low",0.977
same,normalized growth,"locus YOR080W, strain dia2, active compounds read low",0.971
same,normalized growth,"locus YOR083W, strain WHI5, active compounds read low",0.981
same,normalized growth,"locus YOR106W, strain vam3, active compounds read low",0.933
same,normalized growth,"locus YOR136W, strain idh2, active compounds read low",0.994
same,normalized growth,"locus YOR144C, strain elg1, active compounds read low",0.993
same,normalized growth,"locus YOR184W, strain ser1, active compounds read low",0.974
same,normalized growth,"locus YOR231W, strain MKK1, active compounds read low",1.04
same,normalized growth,"locus YOR265W, strain rbl2, active compounds read low",0.976
same,normalized growth,"locus YOR270C, strain vph1, active compounds read low",0.947
same,normalized growth,"locus YOR290C, strain snf2, active compounds read low",0.962
same,normalized growth,"locus YOR316C, strain cot1, active compounds read low",0.982
same,normalized growth,"locus YPL051W, strain arl3, active compounds read low",0.964
same,normalized growth,"locus YPL055C, strain LGE1, active compounds read low",1.07
same,normalized growth,"locus YPL078C, strain atp4, active compounds read low",0.991
same,normalized growth,"locus YPL106C, strain sse1, active compounds read low",0.917
same,normalized growth,"locus YPL240C, strain hsp82, active compounds read low",0.975
same,normalized growth,"locus YPL241C, strain CIN2, active compounds read low",0.982
same,normalized growth,"locus YPL256C, strain CLN2, active compounds read low",1.02
same,normalized growth,"locus YPR119W, strain clb2, active compounds read low",0.988
same,normalized growth,"locus YPR141C, strain kar3, active compounds read low",0.995
same,normalized growth,"locus YPR163C, strain tif3, active compounds read low",0.968
same,normalized growth,"locus YPR167C, strain met16, active compounds read low",0.976
same,normalized growth,"strain wtn01, active compounds read low",0.981
